Source: PubChem (The Scripps Research Institute Molecular Screening Center)
Only some compounds are listed: those with a hit (about 3.1% of all), similar ones and a draw of the others.
Rin1 Abl inh – human Rin1-Abl interaction inhibition; P00519+Q13671; TR-FRET Rin1/Abl binding, biochemical; inhibition, % at 7.35 µM; 360,000 compounds, 0.4% hits; AID 588664; in the data active = inhibition above about 5%, passing the limit was not always enough
E coli Lon inh – inhibitors of E. coli Lon protease. P0A9M0. purified E. coli Lon protease, fluorescence polarization. inhibition, % at 7.94 µM. 360,000 compounds, 0.42% hits; in the data active = inhibition above about 13%, passing the limit was not always enough;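 note: 0% = enzyme with probe and DMSO and 100% = no enzyme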
pPAFAH inh – pPAFAH (human) enzyme inhibition; recombinant pPAFAH, FP-rhodamine probe fluorescence polarization; inhibition, % at 3.39 µM; AID 463082; 330,000 compounds, 1.5% hits;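 active = inhibition above the mean inhibition across the screen plus 3 SD, cut at about 25% in these data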;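 note: inhibitors block binding of the rhodamine activity-based probe so polarization drops; 0% = enzyme with DMSO and 100% = wells lacking pPAFAH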
Target sequence (Q13093 whole entry, looked up): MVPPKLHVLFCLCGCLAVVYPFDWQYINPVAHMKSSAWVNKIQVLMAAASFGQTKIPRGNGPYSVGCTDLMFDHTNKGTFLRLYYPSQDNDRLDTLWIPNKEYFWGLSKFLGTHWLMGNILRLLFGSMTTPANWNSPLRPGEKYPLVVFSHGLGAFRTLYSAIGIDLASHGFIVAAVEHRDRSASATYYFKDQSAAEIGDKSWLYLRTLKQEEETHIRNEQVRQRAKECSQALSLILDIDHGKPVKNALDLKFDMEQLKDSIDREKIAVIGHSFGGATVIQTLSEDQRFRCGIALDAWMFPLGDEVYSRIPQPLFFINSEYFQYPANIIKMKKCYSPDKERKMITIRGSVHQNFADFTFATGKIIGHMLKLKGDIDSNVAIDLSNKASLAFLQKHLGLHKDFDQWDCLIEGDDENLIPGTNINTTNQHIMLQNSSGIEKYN
PAFAH1B3 FP inh – PAFAH1B3 (human) inhibition; recombinant PAFAH1B3, FP-rhodamine probe, fluorescence polarization; inhibition, % at 3.39 µM; 340,000 compounds, 0.28% hits; AID 492972;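 active = inhibition above the screen-wide average of all tested compounds plus 3 SD, cut at about 25% in these data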;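 note: 0% = enzyme with DMSO only and 100% = wells lacking PAFAH1B3 protein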
Target sequence (Q15102 whole entry, looked up): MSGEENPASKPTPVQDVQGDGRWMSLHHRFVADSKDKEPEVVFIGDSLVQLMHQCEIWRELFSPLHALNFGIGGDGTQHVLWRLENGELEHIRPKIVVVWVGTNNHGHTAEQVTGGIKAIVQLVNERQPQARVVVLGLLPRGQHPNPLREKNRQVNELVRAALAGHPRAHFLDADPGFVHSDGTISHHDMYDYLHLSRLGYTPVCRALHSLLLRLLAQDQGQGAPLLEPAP
PAFAH1B2 inh – inhibitors of human PAFAH1B2; P68402; recombinant PAFAH1B2, FP-rhodamine activity probe, fluorescence polarization; inhibition, % at 3.39 µM; 340,000 compounds, 1.2% hits;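 active = inhibition above the mean of all tested compounds plus 3 SD, cut at about 24% in these data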;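 note: 0% = enzyme with DMSO and 100% = wells lacking PAFAH1B2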
PAFAH2 FP inh – PAFAH2 (human) inhibition; Q99487; recombinant PAFAH2, FP-rhodamine activity probe, fluorescence polarization; inhibition, % at 3.39 µM; 340,000 compounds, 0.99% hits;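 active = inhibition above the mean over all tested compounds plus 3 SD, cut at about 30% in these data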;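 note: inhibitors block probe labeling of enzyme so polarization drops; 0% = enzyme with DMSO and 100% = wells lacking PAFAH2 protein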
Starred values were filed as active, the others as inactive; / = no result shown.

SMILES	Rin1 Abl inh	E coli Lon inh	pPAFAH inh	PAFAH1B3 FP inh	PAFAH1B2 inh	PAFAH2 FP inh
NC(=O)c1ccc(Oc2ccc(Cl)c3ccccc23)c([N+](=O)[O-])c1	-0.5	-3.2	33.8*	-2.8	-0.4	1.1
Cc1ccc(S(=O)(=O)Nc2ccccc2)cc1[N+](=O)[O-]	3.1	1.6	/	2.6	7.9	4.8
Oc1c(Br)cc(/C=N/n2c(-c3ccccc3)n[nH]c2=S)c(Br)c1O	/	/	87.7*	/	/	/
CC1=NN(c2ccccc2)C(=O)/C1=C\C=C\c1ccccc1	-2.0	9.5	7.0	/	/	/
CCCCn1c(NC(=O)c2ccccc2Cl)c(C#N)c2nc3ccccc3nc21	5.3	-9.3	26.9*	60.3*	36.2*	37.4*
O=c1c2cc([N+](=O)[O-])cc([N+](=O)[O-])c2[nH]n1-c1ccccc1	0.3	2.0	19.9	17.2	5.1	9.5
CN(C(=O)c1ccccc1C(=O)OCC(=O)Nc1ccc(S(N)(=O)=O)cc1)c1ccccc1	-2.3	5.7	4.0	7.6	3.4	-5.1
CCN(CC)c1ccc(N)cc1	6.6	-18.9	8.9	3.5	0.1	-6.4
N/C(=N\OC(=O)CCCc1ccccc1)c1cccc([N+](=O)[O-])c1	-0.2	-1.8	0.7	4.4	25.7*	-4.2
CCOc1cccc(CNc2ccc(O)cc2)c1OCc1ccc(Cl)cc1Cl	0.5	7.9	31.2*	16.1	9.8	3.8
COC(=O)c1ccsc1NS(=O)(=O)c1ccccc1	4.0	-94.3	28.4*	5.2	5.2	0.4
CCOC(=O)c1cc(N2CCCCC2)nc2ccccc12	0.7	3.0	/	4.9	6.8	0.0
O=C1NC(c2cccc3ccccc23)Nc2ccccc21 (stereo unspecified)	-1.0	-11.5	/	8.1	1.0	5.8
O=C1/C(=C\c2ccco2)SC(=S)N1Cc1ccccc1	-0.2	-13.6	25.4*	9.6	-7.0	17.0
Cc1cccc(/C=C2/Sc3ccc(C(=O)NCCCN4CCOCC4)cc3NC2=O)c1	-1.7	-0.9	26.5*	-5.3	7.8	-13.7
Cc1c(Cc2ccccc2)sc(NC(=O)C(C)(C)C)c1C(N)=O	-3.2	-5.8	3.8	1.0	0.9	0.8
Cc1cccc(Oc2sc(C(=O)c3ccccc3)c(N)c2C#N)c1	-0.3	-6.1	26.4*	8.8	4.6	7.2
CCOc1ccc(NCC(=O)N/N=C/C=C/c2ccccc2)cc1	-2.7	-8.6	6.8	5.1	0.6	3.2
COC(=O)c1sccc1NS(=O)(=O)c1ccccc1	4.8	-7.1	3.2	5.1	2.5	1.2
CS(=O)(=O)C1=NSC2=NC(=O)/C(=C\c3ccc(OS(=O)(=O)c4ccccc4)cc3)C(=N)N21	5.4	3.8	8.0	0.7	24.9*	-7.2
OC(CCCN1CCCCC1)(c1ccccc1)c1ccc(C(F)(F)F)cc1 (stereo unspecified)	5.6	8.3	/	0.6	0.7	4.5
O=C1CCCc2ccccc2N1Cc1ccccc1Cl	-1.6	-5.3	-2.3	5.6	3.8	-1.5
Cc1ccc([C@@H]2CC=C(C(=O)O)[C@H](c3ccc(C(C)(C)C)cc3)N2S(=O)(=O)c2ccc(C)cc2)cc1	-1.5	-2.2	14.8	-2.9	86.9*	-1.0
CCCOc1ccc(/C=N/Nc2cc(N3CCOCC3)ncn2)c(O)c1	-0.7	-11.1	4.6	5.8	-1.6	-3.7
Cc1ccc(NC(=O)CN(C)C(=O)c2cc(-c3ccco3)nc3ccccc23)cc1	5.1	-42.0	32.2*	2.4	1.0	3.5
SMILES	Rin1 Abl inh	E coli Lon inh	pPAFAH inh	PAFAH1B3 FP inh	PAFAH1B2 inh	PAFAH2 FP inh
Cc1ccc(S(=O)(=O)N2CCN(C(C)C(=O)NCC(C)c3ccccc3)CC2)cc1 (stereo unspecified)	0.6	-4.2	-4.2	1.4	29.3*	-3.5
Cc1cc(/C=N/n2cnnc2)c(C)n1-c1ccc(OCc2ccccc2F)cc1	3.6	-9.3	27.0*	8.8	-0.5	0.5
COc1ccc(OC)c(Nc2nc(-c3sc(C)nc3C)cs2)c1	0.2	-0.5	32.6*	5.5	1.7	6.5
C/C(=N/OC(=O)c1c(F)cccc1F)c1nccs1	-2.4	3.2	8.0	1.4	5.9	24.0
O=C(CSc1n[nH]c(=O)[nH]c1=O)Nc1c(Cl)cc(Cl)cc1Cl	-1.2	-18.8	1.7	7.0	-0.3	-9.6
CCOC(=O)C(C)Sc1nnc(Cc2cc(=O)[nH]c(=O)[nH]2)n1-c1ccc(OCC)cc1 (stereo unspecified)	0.2	-3.2	6.9	6.1	-1.4	5.3
O=S(=O)(c1cccc(S(=O)(=O)N2CCCC2)c1)N1CCCCC1	1.0	-1.7	2.7	2.8	-0.1	5.0
CC(C)(C)c1ccc(C(=O)NNc2ncccc2-n2cccc2)cc1	-3.7	-11.5	-0.8	5.9	7.7	2.4
CC(=O)Nc1cccc(-c2ccnc3c2CC(C(=O)NCCc2ccccc2)O3)c1 (stereo unspecified)	-0.4	-3.2	/	/	/	/
O=C(NC(=S)Nc1ccc(Cl)c(C(=O)O)c1)c1ccco1	-0.5	3.2	4.5	8.5	-1.5	5.9
O=c1[nH]c(CN2CCN(c3ccc([N+](=O)[O-])cc3)CC2)nc2ccsc12	-5.0	2.7	9.7	-3.2	32.1*	-5.0
Cc1cc(NCCN2CCOCC2)n2nc(C)c(-c3ccc(Cl)cc3)c2n1	4.0	-5.8	27.8*	3.4	0.8	5.4
CN(C(=O)CSc1nnc(-c2ccco2)n1Cc1ccccc1)C1CCS(=O)(=O)C1 (stereo unspecified)	-0.8	-6.4	1.0	2.3	-4.4	-0.2
COc1ccccc1-c1ccc(/C=C2\C=CC(=O)O2)o1	0.6	-361.7	25.6*	/	/	/
CC1(C)CC(NC(=O)C2CCC(=O)N(Cc3ccccc3F)C2)CC(C)(C)C1 (stereo unspecified)	-0.5	-11.1	/	15.4	27.5*	3.4
Cn1cc(CN2CCCC(C(=O)c3cc(F)ccc3F)C2)c2ccccc21 (stereo unspecified)	0.1	9.7	2.4	4.9	6.4	0.1
COC(=O)c1sc(-c2ccc(Cl)cc2)cc1NC(=O)/C=C/C(=O)O	-0.9	4.0	2.6	4.6	26.7*	-2.1
COc1ccc(N2CCN(Cc3nc4ccsc4c(=O)[nH]3)CC2)cc1	-4.5	-2.4	0.1	5.4	1.4	-0.8
CC1C/C(=C/c2ccco2)C(=O)/C(=C/c2ccco2)C1 (stereo unspecified)	/	/	47.7*	/	/	/
Cc1ccc(N2CSC3=C(C#N)C(c4cccs4)CC(=O)N3C2)cc1 (stereo unspecified)	-2.9	-3.1	24.7*	12.2	2.6	11.9
O=C(CNC(=O)c1cc(Cl)cc([N+](=O)[O-])c1)OCC(=O)N1CCCCC1	-1.2	0.5	1.6	2.1	4.4	-1.6
CC(OC(=O)C1=COCCO1)C(=O)Nc1ncc(Cl)cc1Cl (stereo unspecified)	1.9	-8.0	/	-5.6	46.7*	1.1
